Screening results as filed in PubChem BioAssay.
NTMT1 inh: Primary qHTS for Inhibitors of N-terminal methyltransferase 1 (NTMT1): MTaseGlo Assay; Potency, µM (series often up to 114 µM), most hits filed as inhibitors; NTMT1 MTase-Glo SAH luminescence, purified enzyme; AID 1645870, 2021; N-terminal Xaa-Pro-Lys N-methyltransferase 1 (Homo sapiens), Q9BV86; actives 2.5% (n = 59,000); also: nearly all actives have a fitted effect of over 65% in size
Target sequence (Q9BV86 whole entry, looked up): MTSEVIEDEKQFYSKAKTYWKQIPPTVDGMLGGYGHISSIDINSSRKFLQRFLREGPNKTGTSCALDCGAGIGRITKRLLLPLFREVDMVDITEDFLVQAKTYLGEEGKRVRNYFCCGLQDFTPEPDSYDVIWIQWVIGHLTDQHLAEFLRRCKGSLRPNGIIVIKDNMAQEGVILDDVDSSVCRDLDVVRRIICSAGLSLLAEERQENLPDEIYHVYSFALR
GALC G270D up: A Novel Cell-Based Assay to Identify Small Molecules for B -Galactocerebrosidase | P54803 | 145M-Twi-hGALC-G270D cells (Twitcher mouse brain line with human GALC G270D), HMU-beta-Gal fluorescence, 48 h | Potency, µM (titrated, usually from 57.5 µM), hits mostly activators | actives 0.1% (n = 45,000) | AID 1159614, 2016; also: nearly all actives have a fitted effect of over 65% in size
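Mutant human GALC (G270D), stably expressed in a Twitcher mouse brain cell line lacking endogenous GALC, is measured in live-treated cells via 6-hexadecanoylamino-4-methylumbelliferyl-β-galactoside hydrolysis (0.1 mM final, pH 5.2) with fluorescent detection.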
FH mod: Identification of activators of human fumarate hydratase by quantitative high-throughput screening; Fumarate hydratase, mitochondrial (Homo sapiens), P07954; FH coupled MDH/diaphorase resazurin fluorescence, 15 min; Potency, µM (doses to about 79.9 µM), actives largely listed as inhibitors; actives 0.22% (n = 54,000); AID 1347055, 2019; also: the screen sought activators but most active calls are inhibition curves; nearly all actives have a fitted effect of over 45% in size
A number is an active result; i = inactive; ? = inconclusive; nt = no result given; ! = not confirmed by another sample; [ ] = remark or other dose. Shown is part of a subset that was picked to be rich in hits. Calls follow the shape of the dose curve; as a rule, active = well fitted curve in the direction sought with a large enough effect; inconclusive = small, poorly fitted or top-dose-only effect, or another doubt; inactive = no such curve, though single readings can be large; an effect the other way counts as inactive or inconclusive.

SMILES | NTMT1 inh | GALC G270D up | FH mod
Brc1c(Br)c(Br)c2[nH]cnc2c1Br | nt | nt | i
O=C(Nc1ccc(-c2nc3ccccc3[nH]2)cc1)c1ccc2ncsc2c1 | i | nt | nt
CC(C)(C(=O)NCC(F)(F)C(F)(F)F)C(=O)NC1C(=O)Nc2ccccc2-c2ccccc21 (stereo unspecified) | i | nt | i
Nc1ccc2oc(-c3ccccc3Br)nc2c1 | ? | i | i
OC(CNCCc1c[nH]c2ccccc12)Cn1c2ccccc2c2ccccc21 (stereo unspecified) | ? | nt | i
CCN(CC)S(=O)(=O)c1ccc(C(=O)NC2CC(=O)N(c3ccc4c(c3)OCCO4)C2)cc1 (stereo unspecified) | i | i | i
C=CC(=O)N1CCC(CNc2ncnc(N)c2-c2ccc(Oc3ccccc3)cc2)CC1 | i | nt | nt
Nc1ncnc2c1c(-c1ccc(Oc3ccccc3)cc1)nn2[C@@H]1CCCNC1 | i | nt | i
O=C(Nc1ncc(SCCN2CCCC2)s1)[C@]1(c2ccc(S(=O)(=O)C3CC3)cc2)C[C@H]1C1CCCCC1 | i | nt | nt
CC(C)C(=O)N1c2nc(-c3ccco3)nn2C2(CCCCC2)[C@@H]2CCCC[C@@H]21 | 89.1µM | i | i
Fc1ccccc1-c1nc(NCc2ccc(-c3cccnc3)cc2)c2ccccc2n1 | i | nt | nt
CN(C)c1ccc(Nc2ncnc3sc4c(c23)CCCC4)cc1 | ? | i | ?
CCC[C@H](NC(=O)[C@@H]1[C@H]2CCC[C@H]2CN1C(=O)[C@@H](NC(=O)[C@@H](NC(=O)c1cnccn1)C1CCCCC1)C(C)(C)C)C(=O)C(=O)NC1CC1 | 44.7µM | nt | nt
COc1cc(/C=C(\C#N)c2nc3ccccc3[nH]2)ccc1OCc1ccccc1F | i | i | i
CCOC(=O)NNc1ccc(N(CC)CC(C)O)nn1 (stereo unspecified) | 28.2µM | i | i
COc1cccc(-c2ccc3ncnc(NCc4cccc(C)c4)c3c2)c1 | i | nt | nt
CCc1cnn2c(NCc3ccc[n+]([O-])c3)cc(N3CCCCC3CCO)nc12 (stereo unspecified) | i | nt | i
Cc1c(P(=S)(c2ccccc2)c2ccccc2)c2ccccc2n1Cc1ccccc1 | i | nt | nt
CCOCCCn1c(=N)c(C(=O)NC(C)c2ccccc2)cc2c(=O)n3cccc(C)c3nc21 (stereo unspecified) | i | 20µM | i
CO[C@H]1/C=C/C=C/C=C/C[C@H](OC(=O)[C@@H](C)NC(=O)C2CCCCC2)[C@H](C)[C@@H](O)/C(C)=C/CCc2cc(O)cc(c2)NC(=O)C1 | i[12.6 µM] | nt | i
CC(=O)Nc1sc2c(c1-c1ccc(N(C)C)cc1)CCNC2 | 14.1µM | nt | nt
C[n+]1ccc(-c2c3nc(c(-c4cc[n+](C)cc4)c4ccc([nH]4)c(-c4cc[n+](C)cc4)c4nc(c(-c5cc[n+](C)cc5)c5ccc2[nH]5)C=C4)C=C3)cc1 | 14µM | nt | i
O=C(Nc1nnc(-c2ccncc2)s1)Nc1ccc(Cl)c2ccccc12 | i | nt | nt
Cc1cn([C@H]2C[C@H](N[S+](=O)([O-])Cc3cc(Cl)cc(Cl)c3)[C@@H](CO)O2)c(=O)[nH]c1=O | 79.4µM | nt | nt
O=C(Nc1ccc(Cl)cc1)N1CCN(c2ccc3nnc(-c4ccccc4)n3n2)CC1 | i | i | ?
SMILES | NTMT1 inh | GALC G270D up | FH mod
Oc1ccc(NCc2ccccc2OCc2ccccc2F)cc1 | ? | i | ?
O=C1NC(=O)C(c2c[nH]c3ccccc23)=C1c1c[nH]c2ccccc12 | 11.2µM | nt | i
CCOc1ccc(-c2nc(CSCC(=O)NCc3ccc(C)cc3)c(C)o2)cc1 | 79.4µM | i | i
Cc1ccc(/C=C/c2nc3ccccc3[nH]2)cc1 | 5.01µM | i | i
O=C(NOCC1CC1)c1cc(Br)c(F)c(F)c1Nc1ccc(I)cc1Cl | nt | nt | i
Nc1c(C(=O)Nc2ccc(C(=O)O)cc2)sc2nc3c(cc12)CCCC3 | 25.1µM | i | i
CC(=O)OC12CC(C)C(O)C1/C=C(/COC1OC(CO)C(O)C(O)C1O)CCC1C(/C=C(\C)C2=O)C1(C)C (stereo unspecified) | i | nt | i
CCCc1c(C(C)C)nc(C(C)C)c([C@@H](C)O)c1-c1ccc(F)cc1O | i | nt | ?
COc1cc(/C=C/c2nc(C#N)c(N3CCC(C)CC3)o2)cc(OC)c1OC | ? | i | i
CCn1c(CNC(=O)C23CC4CC(CC(C4)C2)C3)nnc1SCC(=O)Nc1ccc(C)cc1 | i | i | i
C/C=C(\C)C(=O)OC[C@H]1O[C@@H](O[C@H]2[C@@H](O[C@H]3O[C@H](CO)[C@@H](O)[C@H](O)[C@H]3O[C@@H]3O[C@H](CO)[C@@H](O)[C@H](O)[C@H]3O)O[C@H](COC(=O)/C(C)=C/C)[C@@H](O)[C@@H]2O)[C@H](O)[C@@H](O)[C@@H]1O | i[12.6 µM] | nt | i
Clc1ncoc1-c1c[nH]c2ccccc12 | i | nt | i
c1cc(NC2CCNCC2)nc(-c2cnc3ccccn23)c1 | 44.7µM | nt | ?
CC1=C2C3OC(=O)C(C)C3(O)CCC2(C)CCC1O (stereo unspecified) | i | nt | i
S=C(NCc1ccc2c(c1)OCO2)N1CCN(c2ncnc3c2oc2ccccc23)CC1 | i | nt | i
COc1nc2ccc(Br)cc2cc1[C@@H](c1ccccc1)[C@@](O)(CCN(C)C)c1cccc2ccccc12 | i | nt | i
COc1ccc(N2CCN(c3oc(/C=C/c4ccccc4OC)nc3C#N)CC2)cc1 | 89.1µM | i | i
C/C=C(/C)C(=O)O[C@H]1C(C)=CC23C(=O)C(C=C(CO)[C@@H](O)[C@]12O)[C@H]1[C@@H](C[C@H]3C)C1(C)C (stereo partly specified) | i | nt | nt
CCOC(=O)C1CCN(C(=O)c2ccc3c(c2)sc2nc(-c4ccc(OC)cc4)cn23)CC1 | 89.1µM | i | i
CCCCOc1ccccc1C(=O)Nc1onc2c1CCCC2 | i | i | i
O=C(O)C1CCC(C(=O)Nc2ccc([S+](=O)([O-])Nc3nccs3)cc2)CC1 (stereo unspecified) | i | nt | nt
CCCNS(=O)(=O)Nc1ncnc(OCCOc2ncc(Br)cn2)c1-c1ccc(Br)cc1 | 8.57µM! | nt | i
Cc1nnc(-c2cnn(C)c2N)n1CCc1ccccc1 | i | nt | nt
COc1cnc(-n2cnc(C)n2)c2[nH]cc(C(=O)C(=O)N3CCN(C(=O)c4ccccc4)CC3)c12 | i | nt | i
CCOc1ccc(CCNC(C)=O)cc1OCC | 50.1µM | nt | nt
SMILES | NTMT1 inh | GALC G270D up | FH mod
O=C(O)c1ccc2c(c1)C(=O)N([C@H](Cc1ccc(O)c(O)c1)C(=O)O)C2=O | i | nt | nt
Brc1c(Br)c(Br)c2n[nH]nc2c1Br | 11.2µM | nt | 31.6µM
CCc1ccc(CNC(=O)c2ccc3c(c2)c(C)c(C)n3Cc2ccccc2)cc1 | ? | i | i
CN1CCN(S(=O)(=O)c2ccc(-c3cnc(N)c(C(=O)Nc4cccnc4)n3)cc2)CC1 | i | nt | i
CC(C)OCCCNc1ncnc2sc3c(c12)CCCC3 | 50µM | i | i
CC(C)C[C@H](CO)Nc1nc(S[C@@H](C)c2ccccc2)nc2nc(N)sc12 | i | nt | ?
COc1ccc2cc1Oc1ccc(cc1)CC1c3cc(c(OC)cc3CCN1C)Oc1c(OC)c(OC)c(OC)c3c1C(C2)N(C)CC3 (stereo unspecified) | 39.8µM | nt | i
COc1ccc(C2Nc3ccccc3C(=O)N2Cc2ccc3c(c2)OCO3)cc1COc1c(C)cc(NC(C)=O)cc1C (stereo unspecified) | i | nt | nt
